Measured values published in PubChem BioAssay AID886 (National Center for Advancing Translational Sciences (NCATS), 2007).
Where “and” joins values, the source holds several entries; their conditions need not be identical. Equal entries are not always repeated. Out of some 73,000 compounds screened, about 2,500 (3.4%) were called active. Another 7% or so got no clear call; they are omitted. Calls come from the whole dose curve; as a rule, active = well fitted inhibition curve with a large enough effect; inconclusive = small, poorly fitted or top-dose-only effect; inactive = no such curve, though single readings can be large or run the other way. Only a selection was taken, and actives are over-represented in it overall.

target: 3-hydroxyacyl-CoA dehydrogenase type-2 (Homo sapiens) (UniProt Q99714); assay: qHTS Assay for Inhibitors of HADH2 (Hydroxyacyl-Coenzyme A Dehydrogenase, Type II); conditions: recombinant HADH2, NADH fluorescence, beta-hydroxybutyryl-CoA; series mostly up to 57.1 µM; activity change, negative = inhibition: at the top concentration; note: nearly all actives have a fitted effect of over 60% in size
In short: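 Buffer 100 mM Tris-HCl pH 9.0/0.01% Tween-20; HADH2 20 nM; NAD+ 1 mM; beta-hydroxybutyryl-CoA 90 uM (all final). 15 min cpd preincubation, RT.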
% is set by controls: 0 for no effect and ±100 for the full control effect; potency is the fitted concentration of half-maximal effect.

Chain of 3-hydroxyacyl-CoA dehydrogenase type-2 (Homo sapiens) (Q99714 whole entry, looked up): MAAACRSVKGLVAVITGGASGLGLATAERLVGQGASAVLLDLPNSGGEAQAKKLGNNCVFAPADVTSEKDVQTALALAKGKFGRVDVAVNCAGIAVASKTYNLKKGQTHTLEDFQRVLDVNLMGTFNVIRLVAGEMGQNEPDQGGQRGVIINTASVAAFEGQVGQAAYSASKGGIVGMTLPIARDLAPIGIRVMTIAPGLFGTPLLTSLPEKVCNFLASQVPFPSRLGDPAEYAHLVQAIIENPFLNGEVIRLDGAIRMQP
Chain of 3-hydroxyacyl-CoA dehydrogenase type-2 (Homo sapiens) (Q99714 whole entry, looked up): as above

Activity change, negative = inhibition, inactive:
COC(=O)[C@@]1(Cc2ccc(F)cc2)[C@@H]2[C@@H](CC(=O)[C@H]2CC(=O)C(=O)N2CCCC2)CN1C(=O)c1ccccc1 -3.47%, c1cnn(-c2cc(N3CCOCC3)ncn2)c1 6.49%, O=C(c1ccncc1)N1CCC2(CCN(Cc3cc(C(F)(F)F)cc(C(F)(F)F)c3)CC2)CC1 -3.48%, Cc1cc2c(cc1C)NC1=C(N2)O[C@H](c2c[nH]c3ccc(COc4ccccc4)cc23)C1=O 0.634% [at 11.4 µM], CCOC(=O)NCc1ccc2c(c1)OCO2 0.436%, COC(=O)[C@@]1(Cc2ccccc2)[C@H]2c3cc(C(=O)N(C)C)n(CCSCCO)c3C[C@H]2CN1C(=O)c1ccccc1 6.25%, O=c1oc2cc(O)ccc2cc1-c1ccc(F)cc1 15.3%, O=C(CNCCO)NC12CC3CC(CC(C3)C1)C2 5.37%, COc1ccc(-c2n[nH]c(C)c2-c2ccc(OC)c(OC)c2)c(O)c1 -5.55%, CC(C)NC(=O)N1CCC2(CC1)CCN(C(=O)c1cccn1C)CC2 -0.373%, O=C(NCc1ccccc1)[C@H]1C[C@@H]1[C@H](NP(=O)(c1ccccc1)c1ccccc1)c1ccccc1 -0.196%, c1ccc(Nc2nc(-c3ccncc3)cs2)nc1 4.64%, O=C(Oc1ccc2c(c1)CN(Cc1ccccc1)CO2)c1ccccc1 -11.9% [at 11.4 µM], O=C1[C@H]2[C@H]3[C@H](O)[C@H](O)C/C(=N/OCc4ccccc4)[C@H]3CC[C@@H]2C(=O)N1Cc1ccccc1 -3.88% [at 11.4 µM], Cc1nc2nc(COc3ccccc3)[nH]n2c(=O)c1Cc1ccccc1 1.89%, COc1cccc(-c2nn(C)c3sc(C(=O)N4CCN(c5ccccc5)CC4)cc23)c1 -8.9%, COc1cccc(C(=O)c2cc3ccc(O)cc3oc2=O)c1 -27.7%, O=C(c1ccccc1)N1CCN(C(=O)N2CCCCC2)CC1 5.98%, CO[C@@H]1COC(=O)C/C=C\[C@H](C)[C@@H](NS(=O)(=O)c2ccc(C)cc2)COC(=O)C/C=C\[C@@H]1C 6.59% [at 11.4 µM] and 13.2% [at 11.4 µM], CCC[C@@H]1C[C@@]1(CCC)[C@@H](NC(=O)c1ccccc1)c1ccc(C(=O)OC)cc1 -14.7%, Cn1c(=S)c2[nH]c(SCCCc3ccccc3)nc2n(C)c1=O 7.85% [at 11.4 µM], Cc1cc(N2CCCCC2)nc2ccc(Cc3ccc4nc(N5CCCCC5)cc(C)c4c3)cc12 1.3% [at 11.4 µM], COc1ccccc1-c1nc(NCc2cccs2)c2ccccc2n1 -23.6%, CCOc1cc(C2C(C(=O)OC)=CN(C3CCCC3)C=C2C(=O)OC)cc(Br)c1O 106%, CC(C)[C@@H](OCc1ccccc1)[C@H](C)/C=N\OC[C@@H](C)[C@H](OCc1ccccc1)C(C)C 1.49% [at 11.4 µM], CC(C)C1N=C2c3ccccc3N=C(SCC(=O)c3ccc(O)c(O)c3)N2C1=O (stereo unspecified) -14.9%, Cc1ccc(OCC(=O)Nc2ccc(-c3nnc(-c4ccco4)o3)cc2)cc1 13.8%, CC(=O)/C(=N\N=C(N)N)c1ccccc1 5.03% [at 11.4 µM], Cc1ccccc1N1CCN(S(=O)(=O)C[C@@]23CC[C@H](C[C@H]2NC(=O)[C@@H](N)CCS(C)(=O)=O)C3(C)C)CC1 -9.48%, CCC(=O)Nc1sc(C(=O)N2CCCCC2)c(C)c1C#N -0.224%, C/C(CCN1CCc2nc(-c3ccccc3)c(-c3ccccc3)cc2C1)=N\O[C@@H](C)c1cn([C@@H]2COC[C@@H]2O)nn1 -0.942% [at 11.4 µM], CS(=O)(=O)N1CCC2(CC1)CN(Cc1cc(C(F)(F)F)cc(C(F)(F)F)c1)C2 7.84%, COc1ccc(C(=O)Nc2nncs2)c(OC)c1 -22.5%, O=C(NCc1ccc2c(c1)OCO2)c1ccc2c(c1)C(=O)N(CC1CCCO1)C2=O (stereo unspecified) -0.581%, N#Cc1ccc(CN2CCCC3(CCN(C(=O)c4ccco4)CC3)C2)cc1 -3.04%, O=c1[nH]nc(Cc2ccccn2)c2ccccc12 -3.94%, Nc1ccc2[nH]cc(CCC(=O)O)c2c1 -22.6% [at 11.4 µM], COC(=O)[C@@]1(Cc2ccc(OC)cc2)[C@H]2c3cc(C(=O)N4CCCC4)n(Cc4ccc(OC(F)(F)F)cc4)c3C[C@H]2CN1C(=O)c1ccccc1 5.27%, COC(=O)[C@@]1(Cc2ccc(OC)cc2)[C@H]2c3cc(C(=O)N4CCCC4)n(Cc4ccc(C(F)(F)F)nc4)c3C[C@H]2CN1C(=O)c1ccccc1 3.4%, Cc1cccc(-n2c(N)cc(=O)nc2SC(C)C(=O)NC2CCCCC2)c1 (stereo unspecified) 3.12%, COC(=O)C1=CN(C)C=C(C(=O)OC)C1c1ccc(Cl)cc1Cl 16.3%, Cn1c(C(=O)N2CCC(C(N)=O)CC2)cc2c(=O)n(C)c3ccccc3c21 7.8%, Cn1c(C(=O)NCCc2ccsc2)cc2c(=O)n(C)c3ccccc3c21 11.1%, C[N+](C)(C)CCCCCNCC12CC3CC(CC(C3)C1)C2 8.85%, CO[C@H]1COC(=O)C/C=C\[C@H](C)COC(=O)[C@@H](OCc2ccccc2)/C=C\[C@@H]1C 8.32% [at 11.4 µM], Cc1cc(C)c2c(n1)nn1c(N3CCN(c4cccc(Cl)c4)CC3)cc(C)nc21 9.7%, CC1=C(C(=O)OCc2ccccc2)C(c2ccc(C(F)(F)F)cc2)NC(=O)N1CCCCCC(=O)O (stereo unspecified) 6.51%, CO[C@@H]1/C=C\O[C@]2(C)Oc3c(C)c(O)c4c(O)c(c(CN(C)C)c(O)c4c3C2=O)NC(=O)/C(C)=C\C=C[C@@H](C)[C@@H](O)[C@H](C)[C@@H](O)[C@H](C)[C@H](OC(C)=O)[C@@H]1C -4.82% [at 11.4 µM], Cc1cc2nc3c(=O)[nH]c(=O)nc-3n(C[C@H](O)[C@H](O)[C@H](O)CO)c2cc1C -15.5%, O=C(c1cc(C(F)(F)F)cc(C(F)(F)F)c1)N1CCC2(CC1)CN(c1ccncc1)C2 -2.98%, CCC[C@H]1C(=O)N2C(N(C)C)=Nc3ccc(C)cc3N2C1=O 2.69% [at 25.6 µM], C/C(CCN1CCCCc2nc(C)c(C)cc21)=N\O[C@@H](C)c1cn([C@@H]2COC[C@@H]2O)nn1 -2.51% [at 11.4 µM], COc1ccc(Oc2ncc3nc(-c4ccc(F)cc4)c(=O)n(C)c3n2)cc1 4.58%, COCCn1c(=O)c(C)nc2cnc(N(C)C)nc21 -8.66%, COc1ccc(C(=O)N2CCC[C@@]3(CCN(C(=O)NC(C)C)C3)C2)cc1 -3.04%, CC(C)NC(=O)N1CC[C@@]2(CCCN(C(=O)c3cccn3C)C2)C1 6.58%, C=C(C)C1CC=C(C)C(O)C1 (stereo unspecified) 1.28%, Cc1ccc(OCCCC(=O)N2CCOCC2)c(C)c1 13.5%, CC1(CCC(=O)OC2CCCCC2)OCCO1 -20.4% [at 11.4 µM], NS(=O)(=O)c1cc(C(=O)O)c(Cl)c([N+](=O)[O-])c1Cl 11.6% [at 11.4 µM], Cc1c2c(nc3ccccc13)-c1cccc(=O)n1C2 232%, CCCc1nc2ccccc2c(=O)n1/N=C/c1ccc(O)c(O)c1 3.33%, COC(=O)NC(c1ccccc1)[C@]1(C(C)=O)CCCC1=O (stereo partly specified) 4.66% [at 11.4 µM], Cc1ccc(-n2ncc3c2ncn2nc(-c4ccco4)nc32)c(C)c1 13.7%, COC(=O)[C@@]1(C)C=C[C@@H](Cc2ccccc2)N1C(C)=O 2.32%, O=C(Cn1ccc(=O)[nH]c1=O)Nc1ccc(C(=O)O)c(O)c1 -10.7% [at 11.4 µM], CC(C)C[C@@H](CC(=O)N[C@@H](CCC(=O)O)CC(=O)O)NC(=O)[C@@H]1CCCC[C@H]1NC(=O)C[C@@H](NC(=O)C[C@H](Cc1c[nH]c2ccccc12)NC(=O)[C@@H]1CCCC[C@H]1N)C(C)C -21.2%, CC(C)CSC[C@@H]1O[C@H](n2cnc3c(N)nccc32)[C@H](O)[C@@H]1O 7.39% [at 11.4 µM], O=c1c2cc3c(=O)n(CC4CCCO4)c(=O)c3cc2c(=O)n1CC1CCCO1 (stereo unspecified) 6.36%, COc1cccc([C@H](O)Cn2cc(-c3ccc(CON=C(C)C)cc3)nn2)c1 4.01% [at 11.4 µM]

Potency, active:
CCOC(=O)c1[nH]c2ccc(OC)cc2c1NC(=O)N1CCOCC1 25.1 µM, N#C/C(=C\c1ccc(O)c(O)c1)C(N)=O 31.6 µM, Cc1cccn2c(=O)c3cc(C#N)c(=NC(=O)c4cccnc4)n(CC4CCCO4)c3nc12 (stereo unspecified) 25.1 µM, CCN(CC)c1ccc2oc(=O)c(C)nc2c1 3.98 µM, CCCCc1cc(=O)oc2cc(C)cc(OCc3nn[nH]n3)c12 25.1 µM, Cc1cccn2c(=O)c3cc(C(=O)N4COCC4(C)C)n(C)c3nc12 25.1 µM, C1=C(N2CCOCC2)/C(=C/c2nc3ccccc3[nH]2)CC1 3.98 µM, O=C(O)c1c(Br)c(Br)c(Br)c(Br)c1C1c2ccc(O)cc2Oc2cc(O)ccc21 1.58 µM, CCC(=O)Nc1ccc(C(=O)Nc2ccc3c(c2)C(=O)N(CC2CCCO2)C3=O)cc1 (stereo unspecified) 10 µM, O=c1cc(-c2ccccc2)[nH]c2nc(Cl)ccc12 25.1 µM, CCC1=C/C(=C\c2ccc3c(c2)OCO3)C(=O)S1 31.6 µM, COC(=O)C(C)Sc1ccc2nnc(-c3cccc(F)c3)n2n1 (stereo unspecified) 12.6 µM, CN1CCCc2cc(C#N)c(=O)[nH]c21 3.16 µM, CCOC(=O)c1cc(-c2nnc(-c3cc(OC)c(OC)c(OC)c3)o2)c(C)nc1C 5.01 µM, C[C@@H]1O[C@@H](O[C@@H]2[C@@H](O)[C@H](OCCc3ccc(O)c(O)c3)O[C@H](CO[C@@H]3O[C@H](CO)[C@@H](O)[C@H](O)[C@H]3O)[C@H]2OC(=O)/C=C/c2ccc(O)c(O)c2)[C@H](O)[C@H](O)[C@H]1O 0.1 µM, Nc1ccc(-c2nnc(-c3ccc(-c4ccccc4)cc3)o2)cc1 31.6 µM, CCOc1ccc2[nH]c(=O)c(C(c3nnnn3CCOC)N3CCOCC3)cc2c1 (stereo unspecified) 25.1 µM, CN(CCc1ccccn1)S(=O)(=O)c1ccc2c3c(cccc13)C(=O)N2 31.6 µM, NC(=O)CSC1=Nc2ccccc2C2=NC(CCC(=O)NCc3ccc(F)cc3)C(=O)N12 (stereo unspecified) 31.6 µM

Potency, inactive:
COc1ccc(N)c(C)c1, c1ccc(Oc2ccccc2)cc1
